Active and inactive are the calls of the source. The calls were made as follows: active = hit-call score of the fitted dose curve at least 0.9, where 1 is the maximum; inactive = score below 0.9.

The nature of the experiment: CCTE_Shafer_MEA_acute_burst_number: CCTE's Neural Acute Assay for Single-Electrode Bursts, Shafer Lab (AID 2284013). The method, then:
CCTE_Shafer_MEA_acute assay is conducted using Axion Biosystems 48 well microelectrode array (MEA) plates and Maestro recording system. Each well of the MEA plate contains a grid of 16 microelectrodes embedded in the culture surface. Electrically active cells, such as neurons, can be cultured over the electrodes, and electrical activity in these cells can be recorded extracellularly. The spontaneous firing of neurons is captured from each electrode on a microsecond timescale providing both temporally and spatially precise data. […] The CCTE_Shafer_MEA_acute assay uses primary cultures of rat cortical neurons. As these cultures mature over time, neural networks develop functional activity and form cohesive networks in which electrical activity can be highly coordinated. Baseline 40-minute recordings are made on days post-plating 13 or 15, followed by a secondary 40-minute recording after chemical exposure.CCTE_Shafer_MEA_acute_burst_number is a component of the CCTE_Shafer_MEA_acute assay. It measures the total number of single-electrode bursts (temporally-clustered groups of action potential firing) during a recording in a microelectrode array (MEA) using Axion Biosystems Maestro 768 channel amplifier with the AxIS adaptive spike detector. The recordings before and after chemical treatment are used to calculate a percent change in the burst number in each well.Data from the assay component CCTE_Shafer_MEA_acute_burst_number was analyzed into 1 assay endpoint. This assay endpoint, CCTE_Shafer_MEA_acute_burst_number, was analyzed in the negative analysis fitting direction relative to DMSO as the negative control and baseline of activity. Using a type of functional reporter, gain or loss-of-signal activity can be used to understand electrical activity.
Spontaneous activity in the cortical cultures was recorded using an Axion Biosystems Maestro 768 channel amplifier and Axion Integrated Studios (AxIS) v1.8 (or later) software. The amplifier recorded from all channels simultaneously (gain = 1200 x; sampling rate = 12.5 kHz/channel): raw signals were filtered with a Butterworth band-pass filter (300-5000 Hz), which filters out slower local field potentials leaving only fast potentials, i.e., "spikes", arising from extracellular currents associated with action potentials (Pine 2006; Wheeler and Nam 2011). On-line spike detection of filtered signals was conducted with the AxIS adaptive spike detector, using a threshold of 8x the root mean squared (rms) noise on each channel. Any electrodes with rms noise levels greater than 5 uV were grounded (e.g., no data were recorded). Once grounded, an electrode was grounded for the duration of the experiment. All recordings were conducted at 37 C. Wells were deemed usable if on the day of the exposure >/= 10 electrodes were active (defined as >/= 5 spikes/min). On DIV 13 or 15, a minimum of three wells from one cortical culture preparation were treated with each compound (0.03-40 uM). Prior to recording baseline activity, each mwMEA plate was placed in the Maestro at 37 C and allowed to sit for 20 min while firing rates stabilized. Baseline activity (40 min) was recorded before the addition of each compound. An additional 40 min of spontaneous activity was recorded in the presence of each compound. Changes in network parameters relative to baseline were assessed following compound treatment.
Take `C=CCOC(Cn1ccnc1)c1ccc(Cl)cc1Cl` (centres undefined): the AC50 (commonly the midpoint of the concentration-response curve, whichever way the signal moves) was 3.97 µM (active).
Consider `N#CSCSc1nc2ccccc2s1`, for which the result was inactive.
In the case of `Cc1nn(C)c(Oc2ccccc2)c1C=NOCc1ccc(C(=O)OC(C)(C)C)cc1`, the AC50 is 0.003 µM (active).
For the compound `O=C(c1ccc(O)cc1O)c1ccc(O)cc1O`, the result was inactive.
`CCNc1nc(N)nc(Cl)n1`: the outcome was inactive.
Same read-out and setting: with `O=C(c1ccccc1)C1CCCCC1` the entry was “inactive”.
`O=C(Nc1ccc([N+](=O)[O-])cc1Cl)c1cc(Cl)ccc1O`: the AC50 was 0.0944 µM (active).
On to `COC(=O)c1ccccc1C(=O)O`, for which the compound was classed as inactive.
Regarding `CCCN(CCC)c1c([N+](=O)[O-])cc(C(F)(F)F)c(N)c1[N+](=O)[O-]`, the result was inactive.
On to `Oc1ccc(C(c2ccc(O)cc2)C(Cl)(Cl)Cl)cc1`, for which the AC50 was 2.22 µM (active).
With `CCCCC(CC)CN1C(=O)C2C3C=CC(C3)C2C1=O` (centres undefined), the outcome was inactive.
Still for that read-out and setting: with `C#CCOC(=O)[C@@H](C)Oc1ccc(Oc2ncc(Cl)cc2F)cc1` the entry was “inactive”.
On the same count and under the same terms, in the case of `CC1(C)C(C=C(Cl)Cl)C1C(=O)OCc1cccc(Oc2ccccc2)c1` (centres undefined) it was “inactive”.
Same read-out and setting: in the case of `OB(O)O` it was “inactive”; in that of `CSC(=O)c1cccc2nnsc12`, “inactive”.
In the case of `CC(C)CCCCCCc1ccc(O)cc1`, the concentration at half-maximal activity (AC50) is 6.34 µM (active).
The same measure, in the same setting: with `CC(C)(c1ccc(O)cc1)c1ccc(O)cc1` the figure was 6.17 µM (active).
Regarding `CC(C)(C)[C@@H](O)[C@@H](Cc1ccc(Cl)cc1)n1cncn1`, the compound was classed as inactive.
On the same count and under the same terms, with `O=C(O)c1ccccc1` the entry was “inactive”.

These data come from PubChem BioAssay (EPA / NIEHS).
